# Records with an inconclusive call do not appear. Unmarked numbers belong to inactive results. Active and inactive are the calls of the source. Calls follow the shape of the dose curve; as a rule, active = well fitted cell-killing curve with a large enough effect; inconclusive = small, poorly fitted or top-dose-only effect; inactive = no such curve, though single readings can be large or run the other way.
# Test: qHTS of pediatric cancer cell lines to identify multiple opportunities for drug repurposing: Primary screen for SK-N-MC cells (AID 1347093)
# Details: SK-N-MC viability, CellTiter-Glo luminescence, 48 h; series mostly up to 46 µM; activity change, negative = cytotoxic: at the top concentration
# Description: Drug repurposing or repositioning has been offered as a strategy for drug development in oncology programs. This approach has special potential for childhood cancers and other rare or orphan diseases, where the expected return on new drug development has been a disincentive to pharmaceuticals.
# In this project we exploit the poly-pharmacology of drugs to discover new indications via phenotypic screening of a panel of 19 well-characterized cell lines derived from solid tumors seen in children and adolescents. The goal is to identify approved drugs with previously unrecognized anticancer properties that has the potential to reveal new mechanisms and biological processes involved in carcinogenesis or drug resistance. We employed a titration-based paradigm (quantitative high-throughput screening or qHTS), where all compounds were tested at multiple concentrations for their effect on cell viability. Concentration-response curves (CRCs) were derived directly from the primary screen, and both potency and efficacy values were used to identify compounds with robust bioactivity profiles. We screened the NIH Chemical Genomics Center (NCGC) Pharmaceutical Collection (NPC) and Mechanism Interrogation Plate (MIPE) small molecule collections of approved and investigational compounds against these cell lines; and measured metabolically active cells after 48 hours of compound treatment as a proxy for cell viability.
# Assay Submitter: Nathalia J. Martinez, National Center for Advancing Translational Sciences, National Institutes of Health, Rockville, MD, USA; email: natalia.martinez@nih.gov
# [1] Shen, M et al. Quantitative high-throughput phenotypic screening of pediatric cancer cell lines identifies multiple opportunities for drug repurposing. Oncotarget 2017 Dec 19;9(4):4758-4772. PMID 29435139.
# The cells were obtained from University of North Carolina (UNC), Pediatric Preclinical Testing Program (PPT), and Coriell Institute (CI).
# qHTS cell viability assay:
# Cells were assayed in growth media at a density of 500-1,000 cells/well. Five microliters of cells were dispensed into 1,536-well, white, solid-bottom, TC-treated plates (Greiner Bio One) using a multidrop dispenser and incubated at 37 degrees C, 5% CO2, under a humidified atmosphere for 5 hours. Twenty-three nanoliters of compounds and controls (neutral control DMSO or positive control bortezomib at final concentration of 2.3 µM) were subsequently transferred by Kalypsys pintool. For primary screens, the MIPE collection was tested at 11-point dilutions (final concentrations range from 0.78 nM to 46 µM) and the NPC collection at 8-point dilutions (final concentrations range from 0.59nM to 46 µM). Compounds tested in follow-up screens were assayed at 11-point dilutions. Cells were incubated for 48 hours, followed by addition of 3 uL of CellTiter-Glo (Promega). After a 15 min incubation at room temperature, samples were analyzed for luminescence intensity using a ViewLux High-throughput CCD imager equipped with clear filters.
# Potency is read from the fitted curve at half-maximal effect.
Compound,"activity change, negative = cytotoxic",Potency
O=Cc1ccccc1C=O,-17%,
CN1CCOC(c2ccccc2)c2ccccc2C1 (stereo not given),-10.5%,
CC(=O)CCC(=O)O,3.89%,
C[C@@H]1CCN(C(=O)[C@H](CCCN=C(N)N)NS(=O)(=O)c2cccc3c2NC[C@H](C)C3)[C@@H](C(=O)O)C1,3.88%,
CCOc1ccc2ccccc2c1C(=O)N[C@@H]1C(=O)N2[C@@H]1SC(C)(C)[C@@H]2C(=O)O,3.23%,
CCCCc1ncc(/C=C(\Cc2cccs2)C(=O)O)n1Cc1ccc(C(=O)O)cc1,-25.8%,
Cc1ncc(COP(=O)(O)O)c(C=O)c1O,-18.7%,
CC12CCC(CC1)C(C)(C)O2,4.67%,
NC(=O)NNc1ccccc1,-3%,
Oc1cn2c(n1)Nc1ccc(Cl)c(Cl)c1C2,-5.05% [at 16.1 µM],
Cc1cc2nc3c(=O)[nH]c(=O)nc-3n(C[C@H](O)[C@H](O)[C@H](O)CO)c2cc1C,-14.7% [at 16.1 µM],
CCOC(=O)c1ccc(O)cc1,-5.77%,
C[C@H]1O[C@H](O[C@H]2[C@H](O)[C@@H](O)[C@@H](O[C@H]3[C@H](O)[C@@H](O)[C@H](O)O[C@@H]3CO)O[C@@H]2CO)[C@H](O)[C@@H](O)[C@@H]1N[C@H]1C=C(CO)[C@@H](O)[C@H](O)[C@H]1O,-4.89%,
Nc1ccc(S(=O)(=O)Nc2ccccc2)cc1,-28%,
O=C1N=C(O)CN1/N=C/c1ccc(-c2ccc([N+](=O)[O-])cc2)o1,,5.31 µM (active)
Cc1ccc(C(C)C)cc2c(C)ccc1-2,8.34%,
C=CCn1c(=O)n([C@@H]2O[C@H](CO)[C@@H](O)[C@H]2O)c2nc(N)[nH]c(=O)c21,-3.33%,
CC(=O)Nc1ccc(/C=N/NC(N)=S)cc1,10.6%,
CCCn1cnc2c1c(=O)n(CCCCC(C)=O)c(=O)n2C,15.3%,
CCN(CC)CCNC(C(=O)OCCC(C)C)c1ccccc1 (stereo not given),-10.2%,

Compound,"activity change, negative = cytotoxic",Potency
N[C@H](C(=O)O)c1ccc(O)cc1,0.887% [at 16.1 µM],
CC(=O)NC(Cc1ccccc1)C(=O)O (stereo not given),-20%,
C[C@@H]1CC[C@@]2(OC1)O[C@H]1C[C@H]3[C@@H]4CC[C@H]5C[C@@H](O)CC[C@]5(C)[C@H]4CC(=O)[C@]3(C)[C@H]1[C@@H]2C,6.15% [at 4.84 µM],
CC1(C)CO[C@@H](CC(=O)O)CN1,-8.4%,
NS(=O)(=O)c1cc2c(cc1C(F)(F)F)NC(Cc1ccccc1)NS2(=O)=O (stereo not given),-8.96%,
Cc1cccc(C)c1NC(=O)CN(CC(=O)O)CC(=O)O,6.52%,
CCCCCCCCCCCCCCCCCCOCC(O)CO (stereo not given),-7.91%,
NCC(=O)CCC(=O)O,-9.07%,
O=C(O)c1ccccc1O,2.82%,
C[C@@H](O)[C@H](N)C(=O)O,-17.7% [at 16.1 µM],
O=c1cc[nH]c(=O)[nH]1,-8.67%,
Cc1ccc2nc(N)[nH]c(=O)c2c1Sc1ccncc1,,0.944 µM (active)
O=C1O[C@H](CO)[C@@H](O)[C@H](O)[C@H]1O,8.14%,
CNC(=O)Oc1ccc2c(c1)[C@]1(C)CCN(C)[C@@H]1N2C,10.4%,
CC(C)(C)C(=O)NCCCC(=O)O,10.9%,
CN(N=O)C(=O)N[C@@H]1[C@@H](O)[C@H](O)[C@@H](CO)O[C@@H]1O,7.7%,
Nc1ccc(S(=O)(=O)NC(=O)c2ccccc2)cc1,-10.7%,
CCN(CC)C(C)CN1c2ccccc2Sc2ccccc21 (stereo not given),-8.6%,
CS(=O)(=O)c1ccc([C@@H](O)[C@@H](CF)NC(=O)C(Cl)Cl)cc1,68.6%,
CC[C@@]1(c2ccccc2)NC(=O)N(C)C1=O,-3.78%,

# — PubChem BioAssay (NCATS)
